Measured values: article PMC4336329 (PLoS ONE, 2015)
The whole screen tested about 310,000 compounds, of which about 2,200 (0.71%) showed an effect of 50% or more. Effects have a minus sign here. Many of the other results were omitted from the sample, so strong results are more common in it than they were.

Molecular target: human ether-à-go-go-related gene (hERG) potassium channel (human, UniProt Q12809)
Experiment: primary screen, population patch clamp on CHO cells stably expressing hERG; higher = less effect of the substance
Method: Briefly, Chinese hamster ovary (CHO) cells stably expressing the hERG channel were dislodged from tissue culture flasks and dispensed into PPC plates. […] During the recording, background leak currents were estimated by a 100 ms step to -80 mV from an initial holding potential of -70 mV and subtracted from the subsequent current measurement. The campaign was conducted in two phases using slight differences in recording protocol. In the first phase, the initial voltage pulse used a 100 ms step to -30 mV from a holding potential of -70 mV, a 2 s conditioning step to +25 mV, and a 2 s test step to -30 mV. During the second phase of the screen, the potential during the conditioning step was raised to +45 mV. In both phases of the campaign, a secondary voltage pulse was applied using the same parameters as the second phase initial pulse. The initial and secondary pulses were applied in the absence of compound, and upon application of 1 μM and 10 μM test concentrations. Small molecule effects on hERG current density were quantified by […].

Chain of human ether-à-go-go-related gene (hERG) potassium channel (Q12809 whole entry, looked up): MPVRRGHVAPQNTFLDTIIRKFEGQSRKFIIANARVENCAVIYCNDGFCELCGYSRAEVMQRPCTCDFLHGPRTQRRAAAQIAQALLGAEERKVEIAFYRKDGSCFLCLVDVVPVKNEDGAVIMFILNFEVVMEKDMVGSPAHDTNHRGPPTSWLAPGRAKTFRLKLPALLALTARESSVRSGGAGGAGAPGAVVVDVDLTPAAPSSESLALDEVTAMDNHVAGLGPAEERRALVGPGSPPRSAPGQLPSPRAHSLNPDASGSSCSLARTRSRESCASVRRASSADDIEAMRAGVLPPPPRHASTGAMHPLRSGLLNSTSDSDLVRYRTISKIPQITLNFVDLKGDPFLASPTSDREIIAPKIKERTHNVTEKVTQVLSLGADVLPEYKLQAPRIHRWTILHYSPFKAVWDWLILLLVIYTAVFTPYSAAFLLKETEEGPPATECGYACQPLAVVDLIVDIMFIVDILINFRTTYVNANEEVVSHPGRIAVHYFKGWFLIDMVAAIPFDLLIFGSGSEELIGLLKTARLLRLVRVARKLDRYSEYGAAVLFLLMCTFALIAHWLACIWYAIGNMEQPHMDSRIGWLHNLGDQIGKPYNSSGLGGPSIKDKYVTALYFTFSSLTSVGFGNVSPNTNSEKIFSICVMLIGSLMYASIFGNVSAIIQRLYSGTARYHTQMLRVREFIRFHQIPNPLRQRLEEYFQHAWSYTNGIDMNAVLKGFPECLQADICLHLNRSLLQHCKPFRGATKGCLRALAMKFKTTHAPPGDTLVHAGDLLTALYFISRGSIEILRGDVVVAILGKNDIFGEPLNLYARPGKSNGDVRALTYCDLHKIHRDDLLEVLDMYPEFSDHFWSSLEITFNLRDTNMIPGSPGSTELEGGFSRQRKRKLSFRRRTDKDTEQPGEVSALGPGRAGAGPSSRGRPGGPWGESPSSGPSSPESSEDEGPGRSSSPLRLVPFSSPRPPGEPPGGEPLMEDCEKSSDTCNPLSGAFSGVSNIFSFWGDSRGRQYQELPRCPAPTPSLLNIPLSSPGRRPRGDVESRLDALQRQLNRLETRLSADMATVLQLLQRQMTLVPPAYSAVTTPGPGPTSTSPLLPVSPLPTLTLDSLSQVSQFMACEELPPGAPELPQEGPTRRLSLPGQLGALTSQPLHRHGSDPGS

SMILES	hERG current change (%, negative = inhibition) at 1uM
CCN1/C(=C/C=C/c2sc3ccccc3[n+]2CC)Sc2ccccc21.[I-]	-36.8%
CCOc1ccc(CN2CCN(Cc3cccc4c3OCO4)CC2CCO)cc1 (centres unmarked)	-64.9%
CC(=O)Nc1ccc(S(=O)(=O)N2CCN(c3cc(C)nc4ccccc34)CC2)cc1	-71.6%
Cc1cc(N2CCN(c3ccccn3)CC2)n2cc(-c3ccccc3)nc2n1	-65.4%
CC(C)Cc1ccc(CN2CCC(n3nccc3NC(=O)C3CCCC3)CC2)cc1	-16.9%
O=C(NCCCCC(NC(=O)c1ccc([N+](=O)[O-])cc1)C(=O)O)c1ccc([N+](=O)[O-])cc1 (centres unmarked)	-6.29%
Cc1cnc(C(=O)OCC(=O)Nc2cc(S(=O)(=O)N3CCCCC3)ccc2Cl)cn1	19.4%
C[C@@H]1CN=C2N(CCNC(=O)CCC3CCCCC3)[C@H](Cc3ccc(O)cc3)CN21	7.9%
Cc1cc(C)c(CN2CCN(Cc3ccc(C)o3)C(CCO)C2)c(-n2cccn2)c1 (centres unmarked)	-70.9%
O=C(/C(=N\O)n1cncn1)c1ccc(Cl)cc1Cl	15.2%
CC(=O)N1CCN(c2ccnc3cc(Cl)ccc23)CC1	-23.2%
O=C(c1cccs1)N(CC1CCCO1)c1nc(-c2ccccc2)cs1 (centres unmarked)	11.8%
CC(=O)Nc1ccc(NC(=O)C(C)Sc2n[nH]c(-c3ccc(C)cc3)n2)cc1 (centres unmarked)	8.42%
COc1ccc(/C=C/CN2CCC(Oc3ccc(C(=O)N4CCCCC4)cc3)CC2)cc1	-15.6%
Cc1ccc(/C=C2/SC(=Nc3ccc(F)cc3)NC2=O)s1	13%
Cc1cc(NC(=O)c2cc3cccc([N+](=O)[O-])c3[nH]2)ccc1F	11.5%
COc1cccc(N2CCN(CC(=O)C34CC5CC(CC(C5)C3)C4)CC2)c1	14%
CN1CCN(c2ccccc2NC(=O)c2cccc([N+](=O)[O-])c2)CC1	-67.1%
CCOC(=O)N1CCN(C(=O)Nc2ccc3nc(C)c(C)nc3c2)CC1	4.44%
CCN(CC)c1ccc2ccc(=O)oc2c1	7.92%
COc1ccccc1C(=O)Nc1ccnn1C1CCN(C(=O)C(C)(C)C)CC1	-6.95%
CCc1ccccc1NC(=O)c1ccc(Cn2cc([N+](=O)[O-])cn2)cc1	-3.78%
CCOC(=O)CCc1c(C)c(C#N)c2nc3ccccc3n2c1-n1ccnc1C	-20.4%
OCCC1CN(CCCc2ccccc2)CCN1CCc1ccccc1 (centres unmarked)	-32.3%

SMILES	hERG current change (%, negative = inhibition) at 1uM
COc1cccc(CNS(=O)(=O)c2c(C(=O)N3CCCCCC3)c(C)n(C)c2C)c1	7.52%
COC(C(=O)Nc1ccc(S(=O)(=O)Nc2ccc(C)c(C)c2)cc1)c1ccccc1 (centres unmarked)	1.3%
Cc1ccc(N2CC(C(=O)N3CCc4ccccc4C3)CC2=O)cc1 (centres unmarked)	-17.7%
CN1C[C@H](CNC(=O)OCc2ccccc2)C[C@@H]2c3cccc4c3c(cn4C)C[C@H]21	-1.63%
CCN(CC)C(=O)c1ccc(NC(=O)c2ccc(-n3cncn3)c([N+](=O)[O-])c2)cc1	4.18%
CCOC(=O)C1(CCOc2ccccc2)CCN(Cc2ccc(OCCO)cc2)CC1	-85.1%
CCOC(=O)C1CCN(CC(=O)c2c(C)[nH]c3cc(C)ccc23)CC1	-26.8%
Fc1ccc(N2CCN(Cc3cn[nH]c3-c3ccccc3)CC2)cc1	-27%
Cl.OC(c1ccccc1)(c1ccccc1)C1CN2CCC1CC2 (centres unmarked)	-1.7%
COCC(C)n1c(C)cc(C(=O)CN2c3cccc4cccc(c34)S2(=O)=O)c1C (centres unmarked)	7.82%
CCCCN(C(=O)/C=C/c1ccco1)c1c(N)n(Cc2ccccc2)c(=O)[nH]c1=O	7.19%
Cc1ccc(S(=O)(=O)NCCOCCNS(=O)(=O)c2ccc(C)cc2)cc1	-2.18%
COc1ccc(NC(=O)c2cc([N+](=O)[O-])ccc2N2CCN(C)CC2)cc1	-15.5%
CCOc1ccc(CN(C)CC(=O)NCc2ccccc2)cc1	-82.3%
CCN(CC(=O)NCc1ccc(F)cc1)Cc1nc2ccccc2c(=O)[nH]1	-8.93%
O=C1CCC(C(=O)N2CCC(CO)(Cc3ccc(Cl)cc3)CC2)=NN1	2.9%
COc1ccc2nc(NC(=O)c3ccoc3C)sc2c1	17.6%
CCOC(=O)C(OC(=O)c1sc(=S)n(C)c1C)C(C)=O (centres unmarked)	18%
O=C(O)C(Oc1ccc2c(-c3ccccc3)cc(=O)oc2c1)c1ccccc1 (centres unmarked)	9.07%
O=C(C[n+]1ccc(C(=O)N/N=C/c2ccc(Br)cc2)cc1)c1ccccc1.[Br-]	-32.5%
O=C(CN1CCN(C/C=C/c2ccccc2)CC1)Nc1ccc(F)cc1F	-87.4%
CNC(=O)CSc1nc(-c2ccccc2)c(-c2ccccc2)[nH]1	3.72%
Cc1ccccc1CN1C2=NCCCN2c2ccccc21.Cl	-27.3%
